From the supplement of paper PMC7411054 come the findings set out here.

Common to all, as to details: treatment time: 24 h
Test [1] relates to HepG2-TUBA1B-RELA. The test can be described thus: lowest phenotypically active concentration; higher = less potent. A digest of the protocol:
(§1)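 Two criteria together defined phenotypic activity: deviation and reproducibility. Deviation meant ≥3 of 4 wells beyond the 95th percentile of Euclidean distances in solvent control wells, and reproducibility meant a median replicate Pearson correlation above the 95th percentile of non-replicates. Wells had been treated for 24 h at 0.3, 1, 3 or 9 µM in fifteen gene-edited A549, HepG2 and WPMY1 reporter lines before live imaging.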

The next test has as its system A549-ACTB-RAB5A. The test can be described thus: phenotypically active (imaging signature differs from DMSO and reproducible) at any of 0.3-9 uM (binary (1 = active, 0 = inactive)); higher = active. The method in brief:
as §1

A further test relates to A549-CANX-COX4. Described as above. The method in brief:
as §1

The subject of a further test is A549-GM130-SQSTM1. The description is as above. A digest of the protocol:
as §1

Another test relates to A549-TP53BP1-CLTA. The test is described as above. A digest of the protocol:
as §1

The test system of the next test is A549-TUBA1B-RELA. The test is described as above. The method in brief:
as §1

The next test relates to HepG2-ACTB-RAB5A. Described as above. The method in brief:
as §1

Another test relates to HepG2-CANX-COX4. Described as above. The method in brief:
as §1

Another test has as its system HepG2-GM130-SQSTM1. The description is as above. A digest of the protocol: as §1
The next test concerns HepG2-TP53BP1-CLTA. Described as above. A digest of the protocol: as §1
Test [2] deals with HepG2-TUBA1B-RELA. The description is as above. The method in brief: as §1
In test [3] the test system is WPMY1-ACTB-RAB5A. The description is as above. A digest of the protocol:
as §1

For test [4], the system named is WPMY1-CANX-COX4. The description is as above. The method in brief: as §1
Test [5] relates to WPMY1-GM130-SQSTM1. Described as above. The method in brief: as §1
Another test concerns WPMY1-TP53BP1-CLTA. The description is as above. The method in brief: as §1
The test system of test [6] is WPMY1-TUBA1B-RELA. The description is as above. The method in brief:
as §1

The subject of test [7] is WPMY1-CANX-COX4. The test is described as follows: lowest phenotypically active concentration; higher = less potent. The method in brief:
as §1

Test [8] has as its system WPMY1-GM130-SQSTM1. Described as above. A digest of the protocol:
as §1

Test [9] relates to WPMY1-TUBA1B-RELA. The test is described as above. The method in brief:
as §1

For test [10], the system named is WPMY1-ACTB-RAB5A. The description is as above. The method in brief:
as §1

Structures can show the parent of a compound that is named as a salt.

With `COCCCOc1ccnc(CS(=O)c2nc3ccccc3[nH]2)c1C` (stereo not given) [rabeprazole], in the test on HepG2-TUBA1B-RELA [1], the “lowest phenotypically active concentration” value came out at 9 µM. The phenotypically active with A549-ACTB-RAB5A is 0 (inactive); in the test on A549-CANX-COX4, 0 (inactive); with A549-GM130-SQSTM1 it was 0 (inactive); in the test with A549-TP53BP1-CLTA it was 0 (inactive); in the test with A549-TUBA1B-RELA it was 0 (inactive); in the test with HepG2-ACTB-RAB5A, 1 (active). Further, the phenotypically active is 0 (inactive) in the test with HepG2-CANX-COX4; 0 (inactive) in the test on HepG2-GM130-SQSTM1; 0 (inactive) with HepG2-TP53BP1-CLTA; 1 (active) in the test on HepG2-TUBA1B-RELA [2]; 0 (inactive) in the test on WPMY1-ACTB-RAB5A [3]; 0 (inactive) in the test on WPMY1-CANX-COX4 [4]. Further, the phenotypically active with WPMY1-GM130-SQSTM1 [5], with WPMY1-TP53BP1-CLTA and in the test on WPMY1-TUBA1B-RELA [6] was 0 (inactive) each time.
On to `O=c1c(O)c(-c2ccc(O)cc2)oc2cc(O)cc(O)c12` [Kaempferol], for which the “lowest phenotypically active concentration” value with WPMY1-CANX-COX4 [7] and with WPMY1-GM130-SQSTM1 [8] was 9 µM throughout. Moreover, the phenotypically active in the test on A549-ACTB-RAB5A was 0 (inactive); with A549-CANX-COX4 it was 0 (inactive); with A549-GM130-SQSTM1 it was 1 (active); with A549-TP53BP1-CLTA, 0 (inactive); with A549-TUBA1B-RELA, 0 (inactive); in the test with HepG2-ACTB-RAB5A, 0 (inactive). Besides, the phenotypically active with HepG2-CANX-COX4 is 0 (inactive); with HepG2-GM130-SQSTM1, 0 (inactive); in the test on HepG2-TP53BP1-CLTA, 0 (inactive); in the test on HepG2-TUBA1B-RELA [2], 0 (inactive); in the test on WPMY1-ACTB-RAB5A [3], 0 (inactive); with WPMY1-CANX-COX4 [4], 1 (active). Besides, the phenotypically active with WPMY1-GM130-SQSTM1 [5] is 1 (active); in the test on WPMY1-TP53BP1-CLTA, 1 (active); in the test on WPMY1-TUBA1B-RELA [6], 0 (inactive).
Take `NS(=O)(=O)c1cc2c(cc1C(F)(F)F)NC(Cc1ccccc1)NS2(=O)=O` (stereo not given) [bendroflumethiazide]: the phenotypically active with A549-ACTB-RAB5A, in the test with A549-CANX-COX4, with A549-GM130-SQSTM1, in the test with A549-TP53BP1-CLTA, in the test with A549-TUBA1B-RELA and with HepG2-ACTB-RAB5A was 0 (inactive) in each case. The phenotypically active in the test on HepG2-CANX-COX4 was 1 (active); with HepG2-GM130-SQSTM1, 0 (inactive); in the test with HepG2-TP53BP1-CLTA, 0 (inactive); with HepG2-TUBA1B-RELA [2], 0 (inactive); in the test on WPMY1-ACTB-RAB5A [3], 0 (inactive); in the test on WPMY1-CANX-COX4 [4], 0 (inactive). The phenotypically active in the test on WPMY1-GM130-SQSTM1 [5], in the test on WPMY1-TP53BP1-CLTA and in the test on WPMY1-TUBA1B-RELA [6] was 0 (inactive) throughout.
As to `Clc1ccc(C(c2ccc(Cl)cc2)[n+]2ccn(CC(OCc3ccc(Cl)cc3Cl)c3ccc(Cl)cc3Cl)c2)cc1` (stereo not given) [Calmidazolium chloride], the “lowest phenotypically active concentration” value with HepG2-TUBA1B-RELA [1], in the test on WPMY1-CANX-COX4 [7], with WPMY1-GM130-SQSTM1 [8] and in the test on WPMY1-TUBA1B-RELA [9] was 3 µM throughout. In addition, the phenotypically active in the test on A549-ACTB-RAB5A is 0 (inactive); in the test with A549-CANX-COX4 it was 0 (inactive); in the test with A549-GM130-SQSTM1, 0 (inactive); in the test on A549-TP53BP1-CLTA, 0 (inactive); in the test on A549-TUBA1B-RELA it was 0 (inactive); with HepG2-ACTB-RAB5A, 1 (active). The phenotypically active was 0 (inactive) in the test on HepG2-CANX-COX4; 0 (inactive) with HepG2-GM130-SQSTM1; 0 (inactive) in the test on HepG2-TP53BP1-CLTA; 1 (active) in the test with HepG2-TUBA1B-RELA [2]; 0 (inactive) in the test on WPMY1-ACTB-RAB5A [3]; 1 (active) with WPMY1-CANX-COX4 [4]. In addition, the phenotypically active in the test on WPMY1-GM130-SQSTM1 [5] was 1 (active); in the test with WPMY1-TP53BP1-CLTA it was 0 (inactive); in the test on WPMY1-TUBA1B-RELA [6], 1 (active).
On to `C[C@@H]1CN(Cc2ccc(F)cc2)[C@@H](C)CN1C(=O)c1cc2c(C(=O)C(=O)N(C)C)cn(C)c2cc1Cl` [SCIO 469 hydrochloride], for which the “lowest phenotypically active concentration” value is 9 µM with HepG2-TUBA1B-RELA [1], 1 µM in the test on WPMY1-ACTB-RAB5A [10] and 3 µM in the test on WPMY1-CANX-COX4 [7]. In addition, the phenotypically active in the test with A549-ACTB-RAB5A is 0 (inactive); in the test on A549-CANX-COX4, 0 (inactive); with A549-GM130-SQSTM1, 0 (inactive); in the test with A549-TP53BP1-CLTA it was 0 (inactive); in the test on A549-TUBA1B-RELA, 0 (inactive); in the test on HepG2-ACTB-RAB5A it was 1 (active). Moreover, the phenotypically active was 1 (active) in the test with HepG2-CANX-COX4; 0 (inactive) in the test on HepG2-GM130-SQSTM1; 1 (active) in the test on HepG2-TP53BP1-CLTA; 1 (active) in the test on HepG2-TUBA1B-RELA [2]; 1 (active) with WPMY1-ACTB-RAB5A [3]; 1 (active) with WPMY1-CANX-COX4 [4]. The phenotypically active in the test on WPMY1-GM130-SQSTM1 [5], in the test on WPMY1-TP53BP1-CLTA and with WPMY1-TUBA1B-RELA [6] was 0 (inactive) throughout.
